Results on 34 molecules are retold here after PubChem BioAssay (Tox21).

Several values for one entry are separate records, joined by “and”; a condition that tells them apart may be missing. Equal values may be shown once. Results filed as inconclusive are left out. Entries that show only a call come without a potency. Activity calls are given as the source filed them. Calls follow the shape of the dose curve; as a rule, active = well fitted curve in the direction sought with a large enough effect in the repeat runs; inconclusive = weak or mixed curves; inactive = no such curve, though single readings can be large; an effect the other way counts as inactive or inconclusive.
Also: nearly all actives have a fitted effect of over 55% in size.
Potency is read from the fitted curve at half-maximal effect.

Chain of Aromatase (Homo sapiens) (P11511 whole entry, looked up): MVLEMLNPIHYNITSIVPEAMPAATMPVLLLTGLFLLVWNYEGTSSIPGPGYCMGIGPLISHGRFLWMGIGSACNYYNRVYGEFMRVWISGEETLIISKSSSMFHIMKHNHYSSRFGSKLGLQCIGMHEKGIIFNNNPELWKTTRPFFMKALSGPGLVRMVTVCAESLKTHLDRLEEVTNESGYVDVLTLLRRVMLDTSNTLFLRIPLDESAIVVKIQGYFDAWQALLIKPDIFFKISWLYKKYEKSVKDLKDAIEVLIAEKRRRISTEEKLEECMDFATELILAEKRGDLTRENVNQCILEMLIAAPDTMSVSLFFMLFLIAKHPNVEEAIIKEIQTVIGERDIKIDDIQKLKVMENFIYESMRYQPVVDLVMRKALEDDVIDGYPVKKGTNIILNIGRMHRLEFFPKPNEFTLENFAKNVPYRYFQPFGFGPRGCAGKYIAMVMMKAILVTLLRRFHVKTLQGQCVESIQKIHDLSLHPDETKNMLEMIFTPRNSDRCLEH

One experiment addresses Aromatase (Homo sapiens) (UniProt P11511). Description: qHTS assay to identify aromatase inhibitors (AID 743083). The following applies: MCF-7 aro ERE, testosterone-driven ERE luciferase, 24 h; series mostly up to 70.3 µM.
Consider `CC(C)C[C@H](NC(=O)[C@H](Cc1ccccc1)NC(=O)c1cnccn1)B(O)O`, for which the Potency is 21.1 nM (active) and 15 nM (active).
Same read-out and setting: to `CC(C)CCCCCCCOC(=O)c1ccc(C(=O)OCCCCCCCC(C)C)c(C(=O)OCCCCCCCC(C)C)c1` belongs “inactive”; to `CCCCCCCCNC`, “inactive”; to `CCCCCCCCS`, “inactive”.
Still for that read-out and setting: for `C=CC(O)CCCCC` (configuration not stated) the value was “inactive”; for `CCCCCCCCCCCCCCCCC(=O)O`, “inactive”; for `Cc1cc(C)n(CO)n1`, “inactive”.
Still for that read-out and setting: for `Oc1ccc(CCNCCCCCCNCCc2ccccc2)cc1O` the value was “inactive”.

Tested on in another experiment: not listed separately
Description: qHTS assay to identify aromatase inhibitors - cell viability counter screen (AID 743084).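 Also: cells stimulated with testosterone during compound exposure.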 The following applies: MCF-7 aro ERE viability, CellTiter-Fluor, 24 h; series mostly up to 70.3 µM. On the technique in general: qHTS replaces the single test concentration by a dilution series.
Regarding `C[C@H](CN1CCCC1)C(=O)c1ccc(C(F)(F)F)cc1`, the Potency result is “inactive”.
The same measure, in the same setting: for `N#Cc1ccc(CC(=O)c2cccc(C(F)(F)F)c2)cc1` the value was “inactive”; for `Cc1c(Nc2ncccc2C(=O)O)cccc1C(F)(F)F`, “inactive”; for `CCCN(C1CCN(C(=O)C2CCNCC2)CC1)[C@@H]1CCc2ccc(OC)cc2C1`, “inactive”.
Regarding `COC(=O)c1cc(Cl)ccc1[N+](=O)[O-]`, the Potency entry is “inactive”.
On the same count and under the same terms, for `CC1=CC(=C(c2ccc(N)cc2)c2ccc(N)cc2)C=CC1=N` the value was 11.9 µM (active).
In the case of `c1ccc(CCNc2nc(-c3ccccc3)cs2)cc1`, the Potency entry was “inactive”.
The same measure, in the same setting: to `O=C(O)COCC(=O)O` belongs “inactive”; to `CC(C)(Cc1c[nH]c2ccccc12)NCC(O)COc1ccccc1C#N` (configuration not stated), “inactive”.
Still for that read-out and setting: to `O=C(OC1C[C@H]2CC[C@@H](C1)[N+]21CCCC1)C(O)(c1ccccc1)c1ccccc1` (some centres not stated) belongs “inactive”; to `C=C[Si]1(C)O[Si](C)(C=C)O[Si](C)(C=C)O[Si](C)(C=C)O1` (configuration not stated), “inactive”; to `Cc1c(Cl)cccc1Nc1ccccc1C(=O)O`, “inactive”.
On to `O=C(O)CNc1ccccc1`, for which the Potency result is “inactive”.
As to `C=C[Si](OCC)(OCC)OCC`, the Potency result is “inactive”.
Same read-out and setting: for `C=CC(C)(O)CC/C=C(/C)CCC=C(C)C` (configuration not stated) the value was “inactive”; for `Cc1nc2sccn2c(=O)c1CCN1CCC(=C(c2ccc(F)cc2)c2ccc(F)cc2)CC1`, “inactive”; for `CCCCC(CC)COCCC#N` (configuration not stated), “inactive”.
Still for that read-out and setting: to `C[Si](C)(C)O[Si](C)(C)O[Si](C)(C)C` belongs “inactive”; to `CCOc1ccc2c(c1)C(C)CC(C)(C)N2` (configuration not stated), “inactive”.
Same read-out and setting: to `O=c1c2ccccc2oc2ccccc12` belongs “inactive”.
In the case of `O=[N+]([O-])c1ccc(Cl)cc1Cl`, the Potency result was “inactive”.
Same read-out and setting: for `O=C(O)c1ccccc1[N+](=O)[O-]` the value was “inactive”; for `CC(C(=O)O)c1ccc(/C=C2\CCCCC2=O)cc1` (configuration not stated), “inactive”; for `CC(=O)Nc1ccn(C2COC(COC(=O)c3ccccc3)O2)c(=O)n1` (configuration not stated), “inactive”.
In the case of `O=C(NC1CCN(CCc2c[nH]c3ccccc23)CC1)c1ccccc1`, the Potency result is “inactive”.
The same measure, in the same setting: for `CC(C)C[C@H](NC(=O)[C@H](Cc1ccccc1)NC(=O)c1cnccn1)B(O)O` the value was 1.33 µM (active); for `CC(C)CCCCCCCOC(=O)c1ccc(C(=O)OCCCCCCCC(C)C)c(C(=O)OCCCCCCCC(C)C)c1`, “inactive”; for `CCCCCCCCNC`, “inactive”.
With `CCCCCCCCS`, the Potency entry is “inactive”.
On to `C=CC(O)CCCCC` (configuration not stated), for which the Potency result was “inactive”.
The same measure, in the same setting: to `CCCCCCCCCCCCCCCCC(=O)O` belongs “inactive”.
Consider `CCOCCn1c(N2CCCN(C)CC2)nc2ccccc21`, for which the Potency result was “inactive”.
On the same count and under the same terms, for `Cc1cc(C)n(CO)n1` the value was “inactive”; for `Oc1ccc(CCNCCCCCCNCCc2ccccc2)cc1O`, “inactive”.
